For five compounds, composite z-score and z-score results are on record in PubChem BioAssay.

A short description of assay [1]: compounds binding Alexa647 anti-His antibody – biochemical, small-molecule microarray, 635 nm fluorescence, artefact control for SMM control protein annotation, primary screen (AID 1128).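 Note: score merges feature fluorescence with signal-to-noise for each printed compound spot.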 The note with it: higher = more signal.
Assay [2] has as its system Human papillomavirus type 1a E7 protein (residues 1-88). In words: HPV1a E7 small-molecule binders, primary screen, biochemical, small-molecule microarray, residues 1-88, 635 nm (AID 1129). To be noted: small-molecule microarray binding, fluorescence 635 nm; higher = more signal.
Assay [3] deals with Focal adhesion kinase 1 (Homo sapiens) (UniProt Q05397). In words: PTK2 protein binding on printed compound slides – biochemical, small-molecule microarray, 635/667 nm fluorescence, BSA, DTT, primary screen (AID 1130).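 Note: composite of spot emission at 667 nm and signal to noise over triplicate slides.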 The note with it: 635 nm fluorescence, higher = more signal.
Focal adhesion kinase 1 (Homo sapiens), sequence (Q05397 whole entry, looked up): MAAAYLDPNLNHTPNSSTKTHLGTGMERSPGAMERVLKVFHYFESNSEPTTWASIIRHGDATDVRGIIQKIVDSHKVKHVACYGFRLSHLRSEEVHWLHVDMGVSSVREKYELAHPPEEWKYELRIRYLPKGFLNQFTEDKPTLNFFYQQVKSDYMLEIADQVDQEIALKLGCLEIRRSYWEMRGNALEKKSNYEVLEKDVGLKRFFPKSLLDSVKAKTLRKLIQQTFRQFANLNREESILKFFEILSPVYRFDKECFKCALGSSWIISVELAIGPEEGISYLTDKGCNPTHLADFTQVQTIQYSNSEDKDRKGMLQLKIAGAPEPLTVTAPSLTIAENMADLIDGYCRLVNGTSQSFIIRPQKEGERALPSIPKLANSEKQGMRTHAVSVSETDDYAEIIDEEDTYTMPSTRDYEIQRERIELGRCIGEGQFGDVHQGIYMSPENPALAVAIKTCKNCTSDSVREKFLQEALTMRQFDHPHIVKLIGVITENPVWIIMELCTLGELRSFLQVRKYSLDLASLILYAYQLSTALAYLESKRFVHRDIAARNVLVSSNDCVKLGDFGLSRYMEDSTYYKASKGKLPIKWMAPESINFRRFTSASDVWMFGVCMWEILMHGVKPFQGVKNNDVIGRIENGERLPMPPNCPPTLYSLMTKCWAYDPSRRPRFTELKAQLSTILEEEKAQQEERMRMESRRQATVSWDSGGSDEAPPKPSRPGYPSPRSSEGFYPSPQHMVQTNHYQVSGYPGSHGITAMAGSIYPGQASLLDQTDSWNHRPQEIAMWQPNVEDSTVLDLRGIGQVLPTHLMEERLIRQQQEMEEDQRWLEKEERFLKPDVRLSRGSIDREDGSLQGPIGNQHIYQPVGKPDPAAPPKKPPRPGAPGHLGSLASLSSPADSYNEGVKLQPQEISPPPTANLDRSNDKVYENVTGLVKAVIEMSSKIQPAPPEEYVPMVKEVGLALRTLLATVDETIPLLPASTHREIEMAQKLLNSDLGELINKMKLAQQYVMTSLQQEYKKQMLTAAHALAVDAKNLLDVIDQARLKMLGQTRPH
Assay [4] deals with Fibrinogen (Alexa647-labelled). In words: Alexa647-fibrinogen binding to printed small molecules – biochemical, small-molecule microarray, 635/667 nm fluorescence, artefact control for SMM control-protein annotation, profiling panel (AID 1131).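 Note: z-score merges 667 nm fluorescence with per-spot signal-to-noise over triplicate slides.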 To be noted: fibrinogen-A647 binding fluorescence, higher = more signal.
Assay [5] addresses Follistatin (Homo sapiens) (UniProt P19883). In words: FST protein binding to printed compounds – biochemical, small-molecule microarray, 635/667 nm fluorescence, primary screen (AID 1132). To be noted: 635 nm fluorescence, higher = more signal.
In assay [6] the target is Fibroblast growth factor 2 (Homo sapiens) (UniProt P09038). Description: basic fibroblast growth factor binding to printed compounds – biochemical, small-molecule microarray, 635/667 nm fluorescence, primary screen (AID 1133). The note with it: FGF2, fluorescence 635/667, higher = more signal.
Fibroblast growth factor 2 (Homo sapiens), sequence (P09038 whole entry, looked up): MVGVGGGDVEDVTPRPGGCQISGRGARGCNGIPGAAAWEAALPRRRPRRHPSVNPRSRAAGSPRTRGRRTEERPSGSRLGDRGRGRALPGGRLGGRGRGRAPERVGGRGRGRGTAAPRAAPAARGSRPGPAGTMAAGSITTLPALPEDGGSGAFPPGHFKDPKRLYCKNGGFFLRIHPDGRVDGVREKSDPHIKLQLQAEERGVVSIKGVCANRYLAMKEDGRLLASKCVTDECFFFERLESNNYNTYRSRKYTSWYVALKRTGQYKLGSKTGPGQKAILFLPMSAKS
Assay [7] can be described thus: JC-1 mitochondrial potential readout, lung cancer cells – cell-based, A549, JC-1 fluorescence, basal, 24 h, 100 nL, profiling panel (AID 1138).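 Note: A549 lung adenocarcinoma cells under basal conditions with no added stimulus; test concentration not given here.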 To be noted: higher = more signal.
The test system of a further assay is Lefty1. In words: Lefty1 protein binding to printed compounds – biochemical, small-molecule microarray, 635/667 nm fluorescence, primary screen (AID 1139). To be noted: fluorescence 635/667, higher = more signal.
The subject of assay [8] is wheat germ agglutinin (Triticum aestivum), Alexa647-labelled. Description: Alexa647-WGA lectin binding to printed small molecules – biochemical, small-molecule microarray, 635/667 nm fluorescence, artefact control for SMM control-protein annotation, profiling panel (AID 1140).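 Note: score merges 667 nm feature emission with signal to noise over triplicate slides.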 The note with it: WGA-A647 binding, 635 nm fluorescence, higher = more signal.
For assay [9], the target named is Luciferin 4-monooxygenase (Photinus pyralis) (UniProt P08659). In words: inhibition of purified Photinus pyralis luciferase – biochemical, luminescence, purified enzyme, 2006 set, primary screen (AID 1141).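 Note: cell-free assay with purified firefly luciferase at 100 ng per well in PBS; test concentration not given here.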 The note with it: purified firefly luciferase, SteadyGlo luminescence, 30 min; higher = more signal, called active from +8 up or from −8 down.
Luciferin 4-monooxygenase (Photinus pyralis), sequence (P08659 whole entry, looked up): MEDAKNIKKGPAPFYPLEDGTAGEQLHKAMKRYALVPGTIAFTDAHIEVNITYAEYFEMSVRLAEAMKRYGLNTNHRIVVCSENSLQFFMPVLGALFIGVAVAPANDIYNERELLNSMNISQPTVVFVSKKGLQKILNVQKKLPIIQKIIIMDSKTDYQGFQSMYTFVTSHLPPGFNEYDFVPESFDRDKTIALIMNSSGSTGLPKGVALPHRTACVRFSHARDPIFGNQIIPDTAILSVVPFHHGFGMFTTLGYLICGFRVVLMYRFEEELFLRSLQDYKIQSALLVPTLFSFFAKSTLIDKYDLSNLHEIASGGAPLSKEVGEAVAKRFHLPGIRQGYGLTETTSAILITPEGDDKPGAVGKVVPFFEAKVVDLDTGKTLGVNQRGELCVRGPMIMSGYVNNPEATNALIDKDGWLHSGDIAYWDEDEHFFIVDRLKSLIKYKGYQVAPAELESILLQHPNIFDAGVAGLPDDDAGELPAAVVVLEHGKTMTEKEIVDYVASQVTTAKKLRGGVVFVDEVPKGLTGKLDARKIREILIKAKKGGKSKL
The test system of assay [10] is Wnt5a (protein binding on small-molecule microarray). In words: small molecules binding Wnt5a protein – biophysical, small-molecule microarray, 635/667 nm fluorescence, primary screen (AID 1142).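 Note: fluorescence read at 667 nm with signal to noise per printed feature.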 The note with it: 635 nm fluorescence, higher = more signal.
A short description of assay [11]: ATP-based viability of Huh7 replicon cells – cell-based, CellTiter-Glo luminescence, basal, 48 h, cytotoxicity control for HCV replication inhibitor project, primary screen (AID 1143).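 Note: Huh7 hepatoma cells carrying a hepatitis C replication reporter with no stimulus; test concentration not given here.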 To be noted: higher = more signal, called active from +8 up or from −8 down. In general terms: In antiviral work, replicon cells carry a viral genome segment that copies itself.
Assay [12] can be described thus: Pseudomonas biofilm growth suppression – PAO1 strain, BacTiter-Glo luminescence, LB-PBS, primary screen (AID 1144). To be noted: P. aeruginosa PAO1 biofilm, 12 h, higher = more signal.
Assay [13] can be described thus: basal CRE-LacZ reporter activity in PC12 – cell-based, unstimulated, primary screen (AID 1145). To be noted: no forskolin, luminescence, 4.5 h, higher = more signal, called active from +8 up or from −8 down.
A short description of assay [14]: forskolin-driven CRE-LacZ activity in PC12 – cell-based, CRE-LacZ reporter, forskolin-stimulated, primary screen (AID 1146).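 Note: PC12 cells with 6xCRE LacZ reporter stimulated by forskolin 10 µM; beta-galactosidase reporter signal reflecting CREB driven transcription.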 The note with it: luminescence, 4.5 h, higher = more signal, called active from +8 up or from −8 down.
The target of assay [15] is Streptavidin (Streptomyces avidinii) (UniProt P22629). Description: compounds binding control protein streptavidin – biophysical, small-molecule microarray, 635/667 nm fluorescence, artefact control for SMM compound annotation, primary screen (AID 1147).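 Note: signal reflects streptavidin binding to arrayed compounds as a control protein.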 The note with it: higher = more signal.
Streptavidin (Streptomyces avidinii), sequence (P22629 whole entry, looked up): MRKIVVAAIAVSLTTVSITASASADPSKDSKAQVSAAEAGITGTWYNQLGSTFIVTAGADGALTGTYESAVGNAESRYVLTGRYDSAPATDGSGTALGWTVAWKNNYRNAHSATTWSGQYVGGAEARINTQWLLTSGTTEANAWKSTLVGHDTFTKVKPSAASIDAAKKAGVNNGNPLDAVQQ
Assay [16] in a line: probe aInhba binding on compound microarray – biochemical, small-molecule microarray, 635/667 nm fluorescence, primary screen (AID 1148).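 Note: score merges 667nm spot fluorescence with signal-to-noise for antibody binding to printed compounds.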 To be noted: higher = more signal.
The target of assay [17] is Torsin-1A (Homo sapiens) (UniProt O14656). Description: TOR1A wild-type binding on microarray – cell lysate, small-molecule microarray, lysate, 635/667 nm, primary screen (AID 1149). The note with it: COS7 hTOR1A-WT lysate, 635 nm fluorescence, higher = more signal.
Torsin-1A (Homo sapiens), sequence (O14656 whole entry, looked up): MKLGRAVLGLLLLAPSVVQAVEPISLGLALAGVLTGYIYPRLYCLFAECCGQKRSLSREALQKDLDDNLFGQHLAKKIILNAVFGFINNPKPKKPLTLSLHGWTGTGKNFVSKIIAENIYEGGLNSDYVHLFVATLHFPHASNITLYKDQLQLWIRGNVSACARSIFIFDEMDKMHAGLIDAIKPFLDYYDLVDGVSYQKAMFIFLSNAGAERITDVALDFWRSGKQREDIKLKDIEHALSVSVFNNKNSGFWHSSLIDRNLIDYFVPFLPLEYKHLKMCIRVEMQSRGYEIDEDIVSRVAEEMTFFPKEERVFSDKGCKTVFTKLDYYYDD
For assay [18] the target is unchanged. Description: torsin A mutant lysate binding on microarrays – cell lysate, small-molecule microarray, COS7 lysate, 635/667 nm fluorescence, primary screen (AID 1150).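 Note: score pools 667 nm emission and signal to noise measuring lysate protein binding.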 The note with it: COS7 hTOR1A mutant lysate, 635 nm fluorescence, higher = more signal.
For assay [19], the system named is Sonic hedgehog protein (Shh). In words: Sonic hedgehog microarray binding compounds – biochemical, small-molecule microarray, 635/667 nm fluorescence, primary screen (AID 1151).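 Note: Shh protein binding to compounds spotted on small-molecule microarray slides; score combines spot fluorescence intensity with signal-to-noise across triplicate slides.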 The note with it: 635 nm fluorescence, higher = more signal.

Active and inactive are the calls of the source. Unless noted, the rule behind the calls is not given here.

Follistatin (Homo sapiens), sequence (P19883 whole entry, looked up): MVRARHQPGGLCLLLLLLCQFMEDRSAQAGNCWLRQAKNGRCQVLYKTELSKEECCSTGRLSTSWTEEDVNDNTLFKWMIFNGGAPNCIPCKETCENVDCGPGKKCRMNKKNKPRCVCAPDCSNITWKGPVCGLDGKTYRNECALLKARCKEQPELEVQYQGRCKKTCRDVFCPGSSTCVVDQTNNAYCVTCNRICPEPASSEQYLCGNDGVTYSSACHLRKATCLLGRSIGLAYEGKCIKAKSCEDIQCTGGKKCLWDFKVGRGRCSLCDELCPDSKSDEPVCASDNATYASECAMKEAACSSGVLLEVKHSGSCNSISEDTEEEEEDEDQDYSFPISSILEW

On to `N#Cc1ccc(NN2C(C(O)c3cccs3)C=CC3C(=O)N(c4ccccc4)C(=O)C32)cc1` (stereo not given), for which the composite z-score in assay [1] is -0.272; in assay [2], 0.685; in [3] it was 0.421; in assay [4] it was 0.71; in [5], 0.556; in [6], -0.216. The composite z-score with Lefty1 was -0.257; in [8] it was 0.578; in assay [10], 0.128; in assay [15] it was 0.943; in assay [16] it was 0.109; with Torsin-1A (Homo sapiens) [17] it was 0.733. Moreover, the values for the composite z-score (with Torsin-1A (Homo sapiens) [18]; in [19]) were 0.812 and -0.318, respectively. For the same compound, the z-score in [7] is 0.989; in assay [9], -0.589 (inactive); in [11], -0.0331 (inactive); in [12], -1.34 (inactive); in assay [13], -0.329 (inactive); in [14], -0.224 (inactive).

Consider `O=C1OCCC=C[C@H]2OC34C=CCN(Cc5ccccc5)C(=O)[C@H]3N(CCCCCCO)C(=O)[C@@H]4C12` (stereo not given in full), for which the composite z-score in assay [1] is 0.0899; in assay [2], -0.374; in assay [3] it was -0.574; in assay [4] it was -0.873; in assay [5], -0.0109; in [6] it was -1.02. For the same compound, the composite z-score was 0.798 in the assay on Lefty1; -0.828 in assay [8]; -0.751 in [10]; -0.887 in assay [15]; -0.441 in assay [16]; -1.92 in the assay with Torsin-1A (Homo sapiens) [17]. Besides, the figures for the composite z-score (in the assay with Torsin-1A (Homo sapiens) [18]; in assay [19]) were -1.4 and 0.628, respectively. Further, the z-score in [7] was 0.544; in [9] it was 0.467 (inactive); in assay [11], 0.404 (inactive); in assay [12], -0.616 (inactive); in assay [13], -0.761 (inactive); in assay [14], -0.395 (inactive).

In the case of `C=CCNC(=O)[C@@H]1[C@H]2C(=O)O[C@H](c3ccccc3)[C@H](c3ccccc3)N2[C@H](c2ccccc2OCCO)[C@@]12C(=O)Nc1ccc(C#CC3=CCCCC3)cc12`, the composite z-score in [1] was 1.57; in assay [2] it was 1.22; in assay [3], 0.683; in assay [4], 0.9; in assay [5] it was 1.21; in assay [6], 1.02. Further, the composite z-score stood at 1.12 in the assay on Lefty1; 0.971 in assay [8]; 0.248 in assay [10]; 0.562 in assay [15]; 0.592 in assay [16]; 0.192 in the assay with Torsin-1A (Homo sapiens) [17]. For the same compound, the composite z-score in the assay with Torsin-1A (Homo sapiens) [18] was determined as 0.255; in assay [19], 1.91. For the same compound, the z-score in assay [7] is -1.55; in assay [9] it was -1.48 (inactive); in [11] it was -6.58 (inactive); in assay [12], -1.43 (inactive); in [13], -1.42 (inactive); in assay [14] it was -1.45 (inactive).

Regarding `[N-]=[N+]=Nc1ccccc1[C@H]1OC(c2ccc(OCCCO)cc2)=N[C@@]1(CCS(=O)(=O)c1ccccc1)C(=O)O`, the composite z-score in assay [1] came out at 1.2; in [2], 0.478; in assay [3] it was 0.042; in assay [4], 0.773; in assay [5], 0.395; in assay [6], 0.174. The composite z-score with Lefty1 is -0.782; in [8], 0.85; in [10] it was 0.296; in assay [15] it was 0.433; in assay [16] it was 0.0516; with Torsin-1A (Homo sapiens) [17], -0.363. In addition, the composite z-score was 1.13 in the assay with Torsin-1A (Homo sapiens) [18] and -0.721 in assay [19]. For the same compound, the z-score is -1.72 in assay [7]; -12.4 (active) in assay [9]; -1.06 (inactive) in [11]; 0.713 (inactive) in assay [12]; 1.29 (inactive) in assay [13]; -0.197 (inactive) in [14].

With `O=C/C=C/c1ccc(Cl)cc1`, the composite z-score was -0.318 in assay [1]; -1.36 in [2]; -0.195 in assay [3]; -0.991 in assay [4]; -0.329 in [5]; -0.236 in assay [6]. The composite z-score with Lefty1 is -0.283; in assay [8] it was -0.488; in assay [10], 0.268; in [15], -0.359; in assay [16], -0.179; in the assay with Torsin-1A (Homo sapiens) [17], -1.01. The composite z-score in the assay with Torsin-1A (Homo sapiens) [18] is -0.786; in assay [19] it was -0.823. Further, the z-score is 2.19 in assay [7]; -0.712 (inactive) in assay [9]; -2.45 (inactive) in assay [11]; -0.421 (inactive) in assay [12]; -0.258 (inactive) in assay [13]; 0.716 (inactive) in assay [14].
